# Rows were chosen to be rich in hits. Some 2.7% of all compounds tested hit in one or more screens of this group.
# PP5 primary: PP5 (human) phosphatase inhibition; P53041; purified PP5c, OMFP substrate fluorescence; inhibition, % at 6.7 µM; actives 0.18% (n = 320,000);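 active = inhibition above the campaign's mean inhibition across all tested compounds plus 3 SD, cut at about 9.5% in these data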;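 note: 0% = DMSO only and 100% = 100 µM cantharidin control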
# Target sequence (P53041 whole entry, looked up): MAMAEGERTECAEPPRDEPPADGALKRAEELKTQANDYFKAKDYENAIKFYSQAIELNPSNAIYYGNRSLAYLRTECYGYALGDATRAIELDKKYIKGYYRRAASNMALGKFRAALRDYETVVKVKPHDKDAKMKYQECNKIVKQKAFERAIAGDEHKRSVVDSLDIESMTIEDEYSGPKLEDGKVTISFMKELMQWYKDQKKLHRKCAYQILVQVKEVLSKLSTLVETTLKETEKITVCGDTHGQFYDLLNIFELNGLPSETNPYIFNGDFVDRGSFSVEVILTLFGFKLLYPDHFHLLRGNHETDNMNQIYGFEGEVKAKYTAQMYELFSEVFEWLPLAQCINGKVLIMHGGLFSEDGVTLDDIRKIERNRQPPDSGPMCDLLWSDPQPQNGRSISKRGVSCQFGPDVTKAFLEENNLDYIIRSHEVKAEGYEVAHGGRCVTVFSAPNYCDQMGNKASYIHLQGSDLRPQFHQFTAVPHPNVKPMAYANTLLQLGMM
# ANO1 activ: activators or potentiators of mouse TMEM16A chloride channel; actives 0.3% (n = 340,000); AID 623877; HEK293 TMEM16A/YFP-H148Q/I152L, iodide quench fluorescence; hits give low values; B-score at 10 µM;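 active = fluorescence-ratio B-score plate-corrected deviation score at least 3 library SD below zero, with starting fluorescence score within 5 deviations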;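 note: channel opened by trigger with iodide after compound preincubation; score built on the fluorescence ratio of max minus min over baseline; more negative score means more quench and so TMEM16A activation or potentiation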
# DNA FID counter: displaces DNA intercalator in HCV helicase counter-screen; DNA fluorescent intercalator displacement, fluorescence; inhibition, % at 7.9 µM; actives 0.17% (n = 290,000); AID 1845; in the data active = inhibition above about 37%;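 note: 0% = vehicle and 100% = reference compound; higher means more ethidium bromide displaced from hairpin DNA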
# PREPL inhibitor: inhibits the human prolyl oligopeptidase-like enzyme. actives 0.68% (n = 320,000). recombinant PREPL, fluorescence polarization activity-based probe. inhibition, % at 5.96 µM. Q4J6C6; in the data active = inhibition above about 43%;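 note: 0% = enzyme with DMSO and 100% = wells lacking enzyme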
# PP1 counter: PP1-alpha (human) inhibition in PP5 counter-screen. P62136. purified PP1alpha, OMFP fluorescence. inhibition, % at 6.7 µM. actives 0.9% (n = 320,000). AID 2235;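 active = inhibition above the mean inhibition of all tested compounds plus 3 SD, computed separately for each screening campaign, cut at about 15% in these data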
# TMEM16A inh: inhibitors of mouse TMEM16A calcium-activated chloride channel; Q8BHY3; HEK293 TMEM16A/YFP iodide influx fluorescence, ionomycin; normalized B-score (activity score, 25-100; higher = stronger inhibition) at 10 µM; actives 1.2% (n = 310,000); AID 588511;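 active = ratio plate-corrected score three or more library SD toward inhibition, starting fluorescence score within five deviations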;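 note: score derived from kinetic fluorescence span divided by baseline fluorescence per well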
# TMEM16A reconf: reconfirmed blocker of mouse TMEM16A calcium-activated chloride channel; actives 39% (n = 2,300); inhibition, % at 10 µM; shares compounds with TMEM16A inh; HEK293 TMEM16A/YFP-H148Q, iodide quench fluorescence; ionomycin added to raise cell calcium;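 active = mean duplicate percent inhibition, scaled so buffer wells are 0 and the reference blocker 100, over three buffer SD above buffer mean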
# HEK293 Ca mobil: alters calcium mobilization in TMEM16A HEK293 cells, counter-screen. actives 2% (n = 2,300). shares compounds with TMEM16A inh. AID 652231. TMEM16A/YFP HEK293, Fluo4 calcium mobilization. calcium response (% of ionomycin), % at 10 µM;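 active = duplicate-averaged calcium signal over 20% of the ionomycin maximum, relative to buffer baseline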;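 note: each well's signal is peak minus trough fluorescence divided by its pre-addition baseline; 0% = buffer wells and 100% = ionomycin wells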
# YFP-HEK293 quench: counter-screen for TMEM16A inhibitors: effect in parental YFP-HEK293 cells; shares compounds with TMEM16A inh; iodide YFP quench, ionomycin; YFP ratio F(max-min)/F0 at 10 µM; 2,300 tested, under 10 active; AID 652233;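 active = yellow fluorescent protein signal ratio exceeding the buffer control mean by over 5 SD of those controls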;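 note: ratio is mean of duplicate wells from kinetic YFP trace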
# ClC-1 rat inh: blocks the rat ClC-1 voltage-dependent chloride channel; AID 652236; 2,300 tested, under 10 active; CHO ClC-1-YFP, iodide influx fluorescence quench; iodide control reads 0, buffer control 100; ratio percent, % at 10 µM; shares compounds with TMEM16A inh;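 active = duplicate-mean ratio percent above the mean of iodide-only control wells, which defines zero, plus 5 of their SD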;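 note: higher percent means stronger block of ClC-1 iodide influx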
# * hit, by the source's call; i = inactive; . = no result given.
SMILES,PP5 primary,ANO1 activ,DNA FID counter,PREPL inhibitor,PP1 counter,TMEM16A inh,TMEM16A reconf,HEK293 Ca mobil,YFP-HEK293 quench,ClC-1 rat inh
Cc1cccc(C)c1OCc1cc(C(=O)N(Cc2c(C)nn(C)c2C)C2CC2)no1,2,i,-52,0,1,25*,22%*,i,-1.2,-14
COc1ccc(N2CCN(C(=O)c3cc(C)on3)CC2)cc1,1,i,-19,-2,-3,i,.,.,.,.
COc1ccc(C(NC(=O)CN2C(=O)NC3(CCc4ccccc43)C2=O)c2ccc(OC)cc2)cc1 (stereo not drawn),.,i,.,.,.,.,.,.,.,.
COCCN(CC(=O)Nc1cccc(C)c1C)C(=O)Cc1ccsc1,.,i,.,7,.,.,.,.,.,.
CC(C)(Oc1ccc(Cl)cc1)C(=O)OCn1nnc2ccccc2c1=O,6,i,-12,-13,0,100*,i,32%*,-1.1,-1
NC(=O)c1ccsc1NC(=O)COc1ccccc1,6,i,-9,12,0,25*,i,i,-0.9,-9
CCCCOC(=O)n1c(=O)oc2ccc(S(=O)(=O)N3CCCCC3)cc21,3,i,-23,1,-7,25*,20%*,i,-1,-8
O=S(=O)(Nc1nc(-c2ccccc2)cs1)c1cc(Cl)ccc1Cl,1,i,-39,11,7,25*,24%*,i,-1.1,-10
O=C(O)CCC(=O)N1CCc2cc(S(=O)(=O)NCc3ccc(Cl)cc3)ccc21,0,i,-37,4,2,i,.,.,.,.
O=C(NCCC1=CCCCC1)c1ccc(Cl)c(S(=O)(=O)Nc2ccccc2)c1,3,i,-14,-7,-1,100*,i,i,-1,-13
Cc1cc(N/N=C/c2ccc(N(C)C)cc2)c2ccccc2n1,4,i,-14,-4,2,i,.,.,.,.
O=c1[nH]c2ccccc2c2cn(-c3ccccc3)nc12,1,i,-18,-10,2,i,.,.,.,.
CC(Oc1ccc(Cl)cc1)C(=O)Nc1ccccc1N1CCOCC1 (stereo not drawn),.,i,.,7,.,.,.,.,.,.
CCc1ccc(C2NC(=O)c3ccccc3O2)cc1 (stereo not drawn),-1,i,-15,0,2,i,.,.,.,.
Cc1cccc(OCC(=O)NNc2c3ccccc3nc3ccccc23)c1,3,i,-10,23,6,25*,i,i,-1.1,-4
CCOc1ccc(-c2nnc(NC(=O)Cc3cc(OC)c(OC)c(OC)c3)o2)cc1,4,i,-28,26,7,i,.,.,.,.
Cc1csc2ncnc(N3CCN(C(=O)Nc4ccc(OC(F)(F)F)cc4)CC3)c12,2,i,-29,9,3,100*,16%*,i,-1.5,-12
COC(=O)c1c(C)oc2ccc(NS(=O)(=O)c3cccs3)cc12,3,i,-12,5,-3,100*,31%*,i,-1,-18
CCCCCOC(=O)C1C(c2ccccc2)C(C(=O)O)C1c1ccccc1 (stereo not drawn),-1,i,-36,-5,-1,25*,i,i,-1.3,-5
Cc1ccsc1/C=N/Nc1ncc(Cl)cc1Cl,3,i,-3,3,0,100*,40%*,i,-0.94,-8
CCCCCCCCC(=O)Nc1cc(C)ccc1OC,7,i,-8,6,-2,100*,i,i,-1.2,-12
COc1ccccc1C(=O)NC(=O)Nc1nc(-c2ccccc2)cc(C(F)(F)F)n1,1,i,-6,3,-6,25*,i,i,-1.1,-12
Cn1c(CN2CCCCC2)nc2cc(NC(=O)c3ccc(Cl)cc3)ccc21,2,i,5,18,-2,100*,23%*,i,-1.2,-3
CC(SCc1ccc(C(=O)O)o1)c1ccc(C(=O)O)o1 (stereo not drawn),0,i,2,6,-5,i,.,.,.,.
COc1c(C(=O)Nc2ccc(Cc3ccncc3)cc2)ccc2ccccc12,-1,i,-19,9,7,100*,i,i,-1.1,-8
SMILES,PP5 primary,ANO1 activ,DNA FID counter,PREPL inhibitor,PP1 counter,TMEM16A inh,TMEM16A reconf,HEK293 Ca mobil,YFP-HEK293 quench,ClC-1 rat inh
CCCc1cc(=O)oc2cc(OCc3cc(OC)c(OC)c(OC)c3)c(Cl)cc12,2,i,0,-5,0,i,.,.,.,.
CCCN(C(=O)CSc1nc(C2CC2)n(-c2ccccc2)n1)C1CCS(=O)(=O)C1 (stereo not drawn),4,i,.,-1,-5,.,.,.,.,.
CCCOc1ccc(NC(=O)C2CC(=O)N3CCCN=C3S2)cc1 (stereo not drawn),0,i,-9,2,9,25*,i,i,-1.1,-16
CC(Oc1ccc(Cl)cc1Cl)c1nc(-c2ccc(NC(=O)c3cccnc3)cc2)no1 (stereo not drawn),4,i,7,-9,0,25*,i,i,-0.97,-15
Cc1cc(N/N=C/c2c[nH]c3ccccc23)c2ccccc2n1,0,i,4,7,2,i,.,.,.,.
CC(C)CSC1=NSC2=NC(=O)/C(=C\c3cccs3)C(=N)N12,2,i,-6,15,0,i,.,.,.,.
O=C(CSc1nc2sc3c(c2c(=O)n1-c1ccccc1)CCCC3)N/N=C/c1ccccc1C(=O)O,-4,i,-35,13,3,i,.,.,.,.
CCCCNC(=S)Nc1ccc2nc(N3CCN(CC)CC3)cc(C)c2c1,0,.,22,23,-2,i,.,.,.,.
COc1cccc(CN(C)C(=O)c2cc(COc3ccc4ncccc4c3)on2)c1,2,i,-26,-6,-1,25*,38%*,i,-0.98,-34
O=C(O)CC12CC3CC(C1)CC(n1ncc(NCc4ccc5c(c4)OCO5)c(Cl)c1=O)(C3)C2,1,.,-47,14,-1,i,.,.,.,.
CC1CC(C)CN(CC(=O)NNC(=O)COc2ccc(Cl)cc2)C1 (stereo not drawn),2,i,.,18,-3,.,.,.,.,.
COc1ccc(/C=N/N=C2/NC(=O)CC(C(=O)O)S2)cc1 (stereo not drawn),2,i,-5,-4,-4,i,.,.,.,.

# Screening data (PubChem)
